# Cruzain noTriton: inhibitors of Trypanosoma cruzi cruzain without detergent; Potency, µM, usual class: inhibitors; P25779; purified cruzain, Z-FR-AMC fluorescence, no detergent; 200,000 tested, 2.3% active; also: nearly all actives have a fitted effect of over 40% in size
# Target sequence (P25779 123-467 limits assumed): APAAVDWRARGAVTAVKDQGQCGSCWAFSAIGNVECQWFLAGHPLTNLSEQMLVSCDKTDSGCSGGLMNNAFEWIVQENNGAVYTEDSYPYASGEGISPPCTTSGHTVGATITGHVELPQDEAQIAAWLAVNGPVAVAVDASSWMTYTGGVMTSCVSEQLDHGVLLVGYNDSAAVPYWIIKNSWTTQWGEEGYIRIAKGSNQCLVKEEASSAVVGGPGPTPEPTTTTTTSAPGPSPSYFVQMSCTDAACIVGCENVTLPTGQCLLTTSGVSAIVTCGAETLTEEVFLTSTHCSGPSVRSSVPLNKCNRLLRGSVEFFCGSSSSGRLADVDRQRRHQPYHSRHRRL
#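 Purified cruzain at 1.5 nM, pre-incubated 15 min with compound at room temperature in 100 mM sodium acetate pH 5.5, 5 mM DTT, 0.00005% Triton X-100. Reaction started with 2 uM Z-FR-AMC; AMC fluorescence increase over 60 s gives rate.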
# NS1 inh: influenza NS1 inhibition; 270,000 tested, 0.4% active; Potency, µM (top dose mostly 46.1 µM); calls by dose curve; also: actives are rising curves; nearly all actives have a fitted effect of over 50% in size
#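 In this qHTS, NS1 from influenza A is expressed in budding yeast, where it slows growth. Cells are switched from glucose to 2% galactose medium (pH 6.0, -URA), treated with compound, and growth recovery is read at OD600.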
# Cruzain inh Det: inhibitors of Trypanosoma cruzi cruzain with detergent. P25779. purified cruzain, Z-FR-AMC fluorescence, 0.01% Triton. Potency, µM, usual class: inhibitors. 200,000 tested, 0.43% active. AID 1478; also: nearly all actives have a fitted effect of over 40% in size
#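 Cruzain (1.5 nM) preincubated 15 min at RT with compound in 100 mM sodium acetate pH 5.5, 5 mM DTT, 0.01% Triton X-100. Reaction started with 2 uM Z-FR-AMC; AMC fluorescence (ex 360/em 450 nm) change over 60 s gave rate.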
# Numbers stand for hits; - = inactive; ? = inconclusive; . = no result shown. The sample as a whole holds a higher share of hits than the screen did. Unless noted, calls follow the shape of the dose curve; as a rule, active = well fitted curve in the direction sought with a large enough effect; inconclusive = small, poorly fitted or top-dose-only effect, or another doubt; inactive = no such curve, though single readings can be large; an effect the other way counts as inactive or inconclusive.
SMILES,Cruzain noTriton,NS1 inh,Cruzain inh Det
CCCCn1c2ccc(F)cc2c2nnc(SCCN3CCCCC3)nc21,?,-,16µM
CCCCc1cc(=O)oc2cc(C)cc(OCC(=O)NCc3ccccn3)c12,.,-,.
OCCN(Cc1ccccc1)CC(O)COc1ccc(-c2ccccc2)cc1 (stereo unspecified),.,-,.
O=C(CSc1ncc2c(n1)-c1ccccc1N(Cc1ccc(F)cc1)S2(=O)=O)c1ccc(Br)cc1,?,.,-
c1nc(NC2CCCCC2)c2[nH]cnc2n1,-,-,-
COc1ccccc1N/N=C/c1ccc2c(c1)OCO2,?,-,-
COc1cccc(/C=C/c2nc(C#N)c(N3CCCCCC3)o2)c1,-,.,-
CCCOc1ccc(N/C=C/C(=O)c2cc(OC)c(OC)c(OC)c2)cc1,.,-,.
CC(=O)N1CC=C2C(C#N)=C(N)C(C#N)(C#N)C(CCc3ccccc3)C2C1 (stereo unspecified),-,-,-
CCOC(=O)c1c(-c2ccccc2)csc1/N=C/C1C(=O)CCCC1=O,-,-,-
COc1ccc(C(=O)COC(=O)C(Cc2c[nH]c3ccccc23)NC(=O)c2ccc(C(C)(C)C)cc2)cc1 (stereo unspecified),13µM,.,-
CN(C)c1ccc2nc3c(C(=O)O)cc(=O)c(O)c-3oc2c1,-,-,-
CCc1ccc(S(=O)(=O)/N=C2/C=C(Sc3ncn[nH]3)C(=O)c3ccccc32)cc1,25µM,-,-
O=C(CN1C(=O)S/C(=C\c2ccc(Cl)cc2)C1=O)NC1C=CS(=O)(=O)C1 (stereo unspecified),.,-,.
CCc1ccccc1N(C)S(=O)(=O)c1ccc2[nH]cc(C(=O)NCCOC)c(=O)c2c1,-,.,-
CCN1CCc2c(sc(NC(=S)NC(=O)c3ccccc3)c2C#N)C1,-,-,-
CCCc1cc(C(=O)Nc2ccc(OC)cc2[N+](=O)[O-])cs1,.,-,.
CCOc1ccc(Nc2nc3ccccc3n3nnnc23)cc1,-,-,-
CCCCC1=CC2=C(c3ccco3)C(=O)C(C)(OC(=O)c3ccc(OC)cc3)C(=O)C2=CN1CCOC (stereo unspecified),.,-,.
CC1CC(C)CN(S(=O)(=O)c2ccc3c(c2)oc(=O)n3CC(=O)NCCCOC(C)C)C1 (stereo unspecified),.,-,.
O=C1SC(SCc2ccccc2)=N/C1=C\c1ccc(C(=O)O)cc1,.,-,.
CCOc1cc(/C=N/NC(N)=O)cc(Br)c1OCc1ccccc1,-,-,-
O=C(c1ccco1)N1CCN(S(=O)(=O)c2ccccc2)CC1,.,-,.
O=C(NNC(=O)c1ccccc1Br)c1cccc(Cl)c1,-,-,-
N#Cc1sc2nc3c(cc2c1N)CCCC3,-,-,-
SMILES,Cruzain noTriton,NS1 inh,Cruzain inh Det
NC[C@H]1O[C@@H](n2cnc3c(=O)[nH]c(N)nc32)[C@@H](O)[C@@H]1O,-,-,-
CCOc1ccc(C(=O)OCCCN(C)C)cc1,-,-,-
COc1cccc(/C=c2\s/c(=C/C(=O)c3ccc(C)cc3)[nH]c2=O)c1OC,-,-,-
N#CC(C(=O)c1ccco1)c1ccccn1 (stereo unspecified),-,-,-
CCCCCCCCC[n+]1cccc2c3ccccc3ccc21,-,-,-
Cc1ccccc1CN1c2ccccc2-c2nc(SCC(=O)c3ccc(Cl)cc3)ncc2S1(=O)=O,-,.,-
CCN(CC)c1ccc(/C=C(/C#N)c2nc3ccc(C)cc3[nH]2)c(OC(C)C)c1,25µM,-,-
N#Cc1cc2c(nc1SCc1ccncc1)CCC2,-,-,-
Cc1ccc(NC(=O)CCCc2nc(-c3ccco3)no2)cc1Cl,-,.,-
COc1ccc(CCNC(=O)C2CCCN2C(=O)Nc2ccc(Cl)cc2)cc1OC (stereo unspecified),.,-,.
Cc1ncc([N+](=O)[O-])n1CCOC(N)=O,.,-,.
Cc1ccc(N2CCN(S(=O)(=O)c3ccc(Cl)c4ccccc34)CC2)c(C)c1,10µM,.,-
COc1ccc(Cl)cc1NC(=O)CN1c2ccccc2S(=O)(=O)c2ccccc21,20µM,.,-
CCCCc1nc(NCc2ccccc2)c(C#N)c2c1COC(C)(C)C2,25µM,-,-
Cc1n[nH]c(=S)n1/N=C/c1ccccc1OCc1ccc(Cl)cc1Cl,16µM,-,-
CCOC(=O)c1c(NC(=O)CN2C(=O)c3ccccc3C2=O)sc(Cc2ccc3c(c2)OCO3)c1C,10µM,-,-
Cc1ccc(Nc2nc3ccccc3s2)cc1,-,-,-
Cc1ccccc1N1CCN(C(=S)c2ccccc2)CC1,-,-,-
CC(C)c1ccc(NC(=O)Cn2nnc(C(=O)NCc3ccc(Cl)cc3)c2N)cc1,7.9µM,.,-
N#CC1(Cc2ccc([N+](=O)[O-])cc2)c2ccccc2C=CN1C(=O)c1ccccc1 (stereo unspecified),25.1µM,-,-
CC(=O)c1ccc(N2CCN(c3ccccc3O)CC2)c([N+](=O)[O-])c1,.,-,.
COc1cc(NC(=O)COC(=O)CNC(=O)c2ccc(C)cc2)c(C)cc1[N+](=O)[O-],12.6µM,-,12.6µM
Cc1ccc(NC(=O)CC2S/C(=N/N=C/C=C/c3ccccc3)NC2=O)cc1Cl (stereo unspecified),5.01µM,-,-
CC(=O)c1cc(NC(=O)c2ccccc2)c(=O)oc1C,.,-,.
Cc1nn(C)c(Cl)c1S(=O)(=O)N[C@@H](c1ccccc1)[C@]1(C)C[C@H]1[C@@H](C)C(=O)Nc1ccc2ccccc2c1,-,?,-
SMILES,Cruzain noTriton,NS1 inh,Cruzain inh Det
COc1ccc(C)cc1NC(=O)Nc1ccc(Br)cn1,25.1µM,-,-
Cc1cc2ccccc2nc1SCC(=O)NC1CCCC1,.,-,.
Cc1ccc(NC(=O)CCC(=O)NNC(=O)COc2ccccc2)c(C)c1,-,-,-
COc1cccc(NC(=O)CCc2c(C)nc3c4cccnc4nn3c2C)c1,-,.,-
CCC(C(=O)NC1CCCCC1)n1c(SCc2cccc(C)c2)nc2ccncc21 (stereo unspecified),?,-,14.1µM
O=C(Nc1nc2ccc(Oc3ccccc3)cc2s1)c1cc([N+](=O)[O-])ccc1N1CCOCC1,15.8µM,-,-
C/C(=N\NC(=O)c1ccc(Cl)cc1)c1ccc(Br)s1,?,-,-
COc1ccc(Cl)cc1NC(=O)Cn1cccc1,-,-,-
COc1cccc(/C=N/NC(N)=S)c1OS(=O)(=O)c1ccccc1,5.01µM,-,14.1µM
c1ccc(CCNc2nc3ccccc3n3nnnc23)cc1,13µM,-,-
COc1ccc(Nc2nc(-c3sc(N)nc3C)cs2)cc1,16µM,?,16µM
CCOC(=O)c1ccc(NC(=O)Cn2nnc(-c3ccc(C(F)(F)F)cc3)n2)cc1,-,.,-
CC1(C)Cc2c(c(N3CCCCC3)[nH]c(=S)c2C#N)CS1,12.6µM,-,-
COc1ccc(/C=N\NC(=O)c2ccccc2F)cc1COc1ccc(F)cc1F,.,-,.
